Screen size: about 310,000 compounds; about 14,000 (4.5%) showed an effect of 50% or more. Effects have a minus sign here. Shown is part of a subset that was picked to be rich in strong results.
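Further: peak tail current of the secondary pulse compared with the same well before compound.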

This assay deals with human ether-à-go-go-related gene (hERG) potassium channel (human, UniProt Q12809). Kind of assay: primary screen, population patch clamp on CHO cells stably expressing hERG; higher = less effect of the substance.
Sequence of human ether-à-go-go-related gene (hERG) potassium channel (Q12809 whole entry, looked up): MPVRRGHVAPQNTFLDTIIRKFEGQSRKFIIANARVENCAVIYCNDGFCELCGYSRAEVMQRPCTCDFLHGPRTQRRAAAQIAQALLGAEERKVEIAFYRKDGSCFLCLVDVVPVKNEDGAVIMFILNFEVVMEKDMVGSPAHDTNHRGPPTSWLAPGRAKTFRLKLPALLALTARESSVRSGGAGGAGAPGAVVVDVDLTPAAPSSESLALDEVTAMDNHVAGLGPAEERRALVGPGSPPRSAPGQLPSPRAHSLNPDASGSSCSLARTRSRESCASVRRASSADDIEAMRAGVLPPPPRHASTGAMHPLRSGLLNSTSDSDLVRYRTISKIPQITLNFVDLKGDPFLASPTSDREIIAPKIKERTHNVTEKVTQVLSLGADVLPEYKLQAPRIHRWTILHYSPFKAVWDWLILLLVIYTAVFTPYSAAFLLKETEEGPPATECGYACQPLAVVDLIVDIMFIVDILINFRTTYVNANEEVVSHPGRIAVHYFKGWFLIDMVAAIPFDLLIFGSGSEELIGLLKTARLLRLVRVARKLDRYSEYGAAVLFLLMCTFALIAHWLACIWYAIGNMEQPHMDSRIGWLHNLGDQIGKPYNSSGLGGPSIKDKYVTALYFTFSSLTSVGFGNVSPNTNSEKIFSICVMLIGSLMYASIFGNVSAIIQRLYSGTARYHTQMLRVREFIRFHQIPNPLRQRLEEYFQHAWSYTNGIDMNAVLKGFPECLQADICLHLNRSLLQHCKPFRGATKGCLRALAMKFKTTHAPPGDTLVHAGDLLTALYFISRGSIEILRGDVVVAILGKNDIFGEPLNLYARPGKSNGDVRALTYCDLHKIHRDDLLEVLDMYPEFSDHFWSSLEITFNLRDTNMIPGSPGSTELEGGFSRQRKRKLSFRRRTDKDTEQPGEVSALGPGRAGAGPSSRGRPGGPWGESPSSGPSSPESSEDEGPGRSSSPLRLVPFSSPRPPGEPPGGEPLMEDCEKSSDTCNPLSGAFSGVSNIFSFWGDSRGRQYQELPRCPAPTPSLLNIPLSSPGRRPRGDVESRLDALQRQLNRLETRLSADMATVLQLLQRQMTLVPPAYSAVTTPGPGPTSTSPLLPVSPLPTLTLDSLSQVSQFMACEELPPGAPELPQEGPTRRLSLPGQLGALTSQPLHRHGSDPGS
Consider `CCCCC1C2=C(CC(C)(C)CC2=O)OC2=C1C(=O)CC(C)(C)C2`, for which the “hERG current change (%, negative = inhibition) at 10uM” value amounted to -9.48%.

On to `CC(=O)c1ccc(N2CCN(C(=O)c3ccc4ccccc4n3)CC2)cc1`, for which the “hERG current change (%, negative = inhibition) at 10uM” value is -43.1%. As for `Cc1ccc(/C(O)=C2/C(=O)C(=O)N(c3ccccn3)C2c2ccc([N+](=O)[O-])cc2)cc1` (stereo not shown), the figure is 8.83%; as for `CN1CCN(C(=O)c2ccc(Cl)cc2)CC1`, 8.8%. As for `CCOc1ccc(C(=O)NC(=S)Nc2ccccc2N2CCCCC2)cc1[N+](=O)[O-]`, the figure is 11.7%. As for `O=C1COc2ccc(C(=O)COC(=O)CNC(=O)c3ccccc3)cc2N1`, the figure is -4.81%; as for `CN(C)c1ccc(/C=N/NC(=O)C2CC2c2ccccc2)cc1` (stereo not shown), -74.9%; as for `CCCCc1cc2ccccc2c(OCCN(C)C)n1.Cl`, -61.9%.

For `COc1ccc(CCNS(=O)(=O)c2ccc(Cl)cc2)cc1OC`, the “hERG current change (%, negative = inhibition) at 10uM” value is recorded as -6.54%. As for `COc1ccc2[nH]c3c(c2c1)CCN1C(=O)N([C@@H](C)C(=O)NCc2ccccc2OC)C(=O)[C@]31C`, the figure is -17.2%; as for `Cc1cc(C)c(OCCN2CCOCC2)c(Cl)c1`, 8.09%; as for `CC(=O)NS(=O)(=O)c1ccc(NC(=S)NC(=O)c2ccco2)cc1`, 2.54%. The result for `COc1ccc(NC(=O)CCOc2ccccc2)c(OC)c1` reads 1.87%; that for `COc1ccc(CNC(=O)N2CCN(c3ccc(F)cc3)CC2)cc1Cl`, -26.1%; that for `O=c1[nH]c2cc3c(cc2cc1CN(Cc1cccnc1)Cc1nnnn1Cc1ccco1)OCCO3`, -4.69%. The result for `OCCCNc1ncnc2sc3c(c12)CCN(Cc1ccccc1)C3` reads -37.9%; that for `CCOC(=O)C1CCN(C(=O)c2ccc(SC)cc2OC)CC1`, -19.8%; that for `Cc1ccc2cc(C#N)c(N3CCCN(C(=O)c4cnccn4)CC3)nc2c1`, -42.4%.

With `CC1CCCCN1CCNC(=O)c1ccc2c(=O)n(Cc3ccc(Cl)cc3)c(=S)[nH]c2c1` (stereo not shown), the “hERG current change (%, negative = inhibition) at 10uM” value was -50.9%. `CC1CCN(Cc2c(O)ccc3c(=O)c(-c4nc5ccccc5s4)c(N)oc23)CC1`: the “hERG current change (%, negative = inhibition) at 10uM” value worked out at -48.5%. As for `O=C(Nc1nc2ccccc2[nH]1)c1ccc(OC(F)F)cc1`, the figure is -11%. As for `COCOc1ccc(-c2oc3c(C/C=C(\C)CCC=C(C)C)ccc(O)c3c(=O)c2OCOC)c(OCOC)c1`, the figure is -9.2%. Turning to `O=C(c1cc(C2CC2)on1)N1CCCC(N2CCN(c3cccc(C(F)(F)F)c3)CC2)C1` (stereo not shown), the “hERG current change (%, negative = inhibition) at 10uM” value is -48.7%. As to `Cn1cnc2c1c(=O)n(Cc1cccc(F)c1)c(=O)n2C`, the “hERG current change (%, negative = inhibition) at 10uM” value amounted to 12%. As for `Nc1c(C(=O)NCc2ccco2)c2nc3ccccc3nc2n1CCN1CCOCC1`, the figure is -4.63%. The result for `Cc1ccc(OCC(=O)NNC(=S)NC(=O)C2CC2)c(C)c1` reads 23.2%; that for `O=C(O)c1ccccc1C(=O)Nc1ccc(-n2nc(C(F)(F)F)cc2C(F)(F)F)cc1`, 12.8%.

Regarding `Cc1ccccc1C(=O)N1CC(=O)Nc2ccc(F)cc2C1c1ccc(F)cc1` (stereo not shown), the “hERG current change (%, negative = inhibition) at 10uM” value is reported as -16.1%. As for `Cc1ccc(OCc2cc(C(=O)N(C)CC3CCOCC3)no2)cc1C`, the figure is -13.1%. The result for `CCCc1cc(C(=O)N2CCCC(N3CCN(c4ccc(F)cc4)CC3)C2)no1` (stereo not shown) reads -73%. As for `COc1ccc(-c2noc(N3CCCC(C(=O)Nc4ccccc4F)C3)n2)cc1` (stereo not shown), the figure is 15.5%; as for `Cc1ccc(OCC(O)CN2CCN(CC(O)COC(C)C)CC2)c(C(C)(C)C)c1` (stereo not shown), -65.2%; as for `Oc1ccccc1Nc1ccccn1`, 6.88%.

With `COc1ccc(NC(=O)c2cccnc2Sc2ccccc2)c(OC)c1`, the “hERG current change (%, negative = inhibition) at 10uM” value is 7.52%. The result for `COc1ccccc1N1CCN(CC(O)c2ccc3cc[nH]c3c2)CC1` (stereo not shown) reads -69.3%; that for `COc1ccc(C2C(C#N)=C(N)OC3=C2C(=O)CCC3)cc1Cn1nc(C)c([N+](=O)[O-])c1C` (stereo not shown), -13.3%. Turning to `CCOc1ccc(NC(=O)COC(=O)CC2CCCCC2)cc1`, the “hERG current change (%, negative = inhibition) at 10uM” value is reported as -6.75%. The result for `O=C(CS(=O)(=O)c1ccc(F)cc1)Nc1nccs1` reads 9.06%; that for `COc1ccc(CCNC(=O)c2cnc3n(c2=O)CCS3)cc1OC`, -5.87%. `COc1ccc2c(c1)C(c1cccs1)=NNC(c1cccnc1)=N2`: the “hERG current change (%, negative = inhibition) at 10uM” value was 10.4%. As for `COc1ccc(O)c(CN2CCCC(N3CCN(c4ccc(F)cc4)CC3)C2)c1` (stereo not shown), the figure is -59.7%; as for `Cc1ccc2c(CC(=O)NC3CCS(=O)(=O)C3)coc2c1C` (stereo not shown), 1.78%; as for `O=c1c2ccccc2nc(/C=C/c2ccc(O)cc2)n1CCc1ccccc1`, -17.3%. For the compound `Cc1ccc(C(=O)OCC(=O)NC(=O)NCc2ccccc2)cc1C`, the “hERG current change (%, negative = inhibition) at 10uM” value is given as 7.95%. As for `CCCN1CCN(C2CCCCC2NS(=O)(=O)c2ccc(Cl)cc2)CC1` (stereo not shown), the figure is -63.4%; as for `O=C1c2ccccc2C(=O)C12OC2c1cccc2ccccc12` (stereo not shown), -69.2%; as for `Cc1ccc(N=C(N(C)C)P(=O)(N(C)C)N(C)C)cc1`, 17.4%. As for `CCCc1nnc(SCC(=O)Nc2ccc(OCC)cc2)n1N`, the figure is -3.79%; as for `O=C(Oc1ccc2ccccc2c1)C1CCC1`, 17%. `O=C(Cc1ccccc1)NC(NCCCN1CCOCC1)(C(F)(F)F)C(F)(F)F`: the “hERG current change (%, negative = inhibition) at 10uM” value was 5.2%. As for `Nc1cc(C(=O)OCC(=O)c2ccc(CC(=O)N3CCOCC3)s2)ccc1Cl`, the “hERG current change (%, negative = inhibition) at 10uM” value was -27.8%. The result for `COc1ccc(Cn2c(SCc3ccc(C)cc3)nc3cc(OC)c(OC)cc3c2=N)cc1Cl` reads 14.6%; that for `c1cnc(-c2noc(CN3CCN(C4CCCC4)CC3)n2)cn1`, 18.7%; that for `CC(CCc1ccccc1)NCC(O)c1ccc(O)c(C(N)=O)c1.Cl` (stereo not shown), -30.6%. Regarding `COc1ccc(C(=O)c2oc3ccccc3c2NC(C)=O)cc1`, the “hERG current change (%, negative = inhibition) at 10uM” value is listed as 0.829%. As for `CN(C)c1ccc(C(=O)Nc2ccc(S(=O)(=O)NC3=NCCCCC3)cc2)cc1`, the figure is -5.38%. For the compound `CCN(CC(=O)NCc1ccc(Cl)cc1)C(=O)c1cc(OC)cc(OC)c1`, the “hERG current change (%, negative = inhibition) at 10uM” value is recorded as -48.4%. As for `CCOc1ccc(C(=O)NC(=S)NCCCN2CCOCC2)cc1`, the figure is -50.1%. Turning to `CCOC(=O)C1CCN(C(=O)C2CCN(C(=O)c3ccc([N+](=O)[O-])cc3)CC2)CC1`, the “hERG current change (%, negative = inhibition) at 10uM” value is listed as -69.3%. As for `C/C(=N\NC(=O)Cc1ccc(Cl)c(Cl)c1)c1cccnc1`, the figure is -12.9%; as for `CCCCn1c(CN(C)Cc2ccccc2)nc2c1c(=O)n(C)c(=O)n2C`, -39.9%. As for `CSC1=N/C(=C/c2ccc(-n3cncn3)cc2)C(=O)N1`, the figure is 6.6%; as for `COc1ccc(N2CCN(CCCNC(=O)Nc3ccccc3)CC2)cc1`, -64.5%. As for `O=S(=O)(Nc1ccc(-n2cnnn2)cc1)c1ccc(Cl)cc1`, the figure is -18.2%.

These data come from publication PMC4336329 (PLoS ONE, 2015).
